As a reminder, the inhibition is the change of the read-out against control, counted positive when it falls.

Out of some 310,000 compounds screened, about 1,200 (0.39%) were called active. Not all results are given here. Measured potencies and affinities stand elsewhere. Values without a mark were called inactive. No rule for the calls is given here.

The values that follow come from PubChem BioAssay AID1903 (Southern Research Specialized Biocontainment Screening …, 2009).

For this test, the target named is Large T antigen (Simian virus 40) (UniProt P03070). Description: TAg ATPase/helicase activity blockers – biochemical (AID 1903). The following applies: SV40 large T antigen ATPase/helicase inhibition assay; at 20 µM; active compounds read high.
Chain of Large T antigen (Simian virus 40) (P03070 whole entry, looked up): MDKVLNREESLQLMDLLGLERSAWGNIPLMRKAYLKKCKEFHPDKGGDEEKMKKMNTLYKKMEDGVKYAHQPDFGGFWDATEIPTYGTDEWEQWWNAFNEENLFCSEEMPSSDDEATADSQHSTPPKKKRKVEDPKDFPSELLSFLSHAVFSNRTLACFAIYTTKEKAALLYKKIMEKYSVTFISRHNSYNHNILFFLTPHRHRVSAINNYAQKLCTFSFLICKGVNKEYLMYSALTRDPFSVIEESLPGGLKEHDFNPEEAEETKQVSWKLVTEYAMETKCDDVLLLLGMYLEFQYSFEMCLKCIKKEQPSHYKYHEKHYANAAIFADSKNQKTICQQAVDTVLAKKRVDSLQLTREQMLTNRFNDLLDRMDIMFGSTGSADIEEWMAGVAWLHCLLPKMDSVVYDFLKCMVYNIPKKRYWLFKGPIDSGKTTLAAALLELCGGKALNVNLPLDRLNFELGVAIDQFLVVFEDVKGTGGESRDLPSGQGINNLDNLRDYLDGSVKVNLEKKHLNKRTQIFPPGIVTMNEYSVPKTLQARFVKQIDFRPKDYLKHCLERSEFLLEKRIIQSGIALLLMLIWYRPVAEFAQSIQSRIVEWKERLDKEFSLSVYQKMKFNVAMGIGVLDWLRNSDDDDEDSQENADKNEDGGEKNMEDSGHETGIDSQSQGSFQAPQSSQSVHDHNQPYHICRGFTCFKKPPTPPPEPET
`CC(=O)N/C(=C\c1ccc(F)cc1)C(=O)NC(C(=O)O)C(C)C` (stereo unspecified): the inhibition is 0.16%.

For the molecule `O=c1cc(O)nc(SCc2ccccc2)n1-c1ccc(Cl)cc1`, the inhibition was 7.14%.

With `COc1ccc(NC(=O)CC2SC(=NCc3ccccc3OC)NC2=O)cc1` (stereo unspecified), the inhibition is 0.11%.

Take `COc1ccc(NC(=O)CSc2nnc(CC(=O)Nc3ccc(F)cc3)n2C)cc1`: the inhibition was 6.25%.

As for `O=C(COC(=O)C1CCCN1C(=O)C12CC3CC(CC(C3)C1)C2)c1ccc(Br)cc1` (stereo unspecified), the inhibition is 3.8%.

For the molecule `Cc1occc1C(=O)N1CCCC(N2CCN(c3ccccc3F)CC2)C1` (stereo unspecified), the inhibition is 7.6%.

As for `O=C(NCC1CC1)[C@]1(C(F)(F)F)C[C@H](CCC2CCCCC2)CCCO1`, the inhibition is 2.31%.

Consider `Fc1ccc(-c2nnc(CSc3nnc4ccccn34)o2)cc1`, for which the inhibition is 14.8%.

In the case of `O=c1cc(-c2ccc(O)cc2)oc2cc(O[C@@H]3O[C@H](CO)[C@@H](O)[C@H](O)[C@H]3O[C@@H]3OC[C@](O)(CO)[C@H]3O)cc(O)c12`, the inhibition is 8.96%.

With `COc1c(O)cc2c(c1O)C1OC(CO)C(O)C(O)C1OC2=O` (stereo unspecified), the inhibition was 2.96%.

For `O=c1c(-c2ccc(O)cc2)coc2c(C3O[C@H](CO)[C@@H](O)[C@H](O)[C@H]3O)c(O)ccc12` (stereo partly specified), the inhibition was 24.2%.

As to `O=c1cc(-c2ccc(O)cc2)oc2c(C3OCC(O)C(O)C3O)c(O)c(C3OC(CO)C(O)C(O)C3O)c(O)c12` (stereo unspecified), the inhibition is 45.1%.

Regarding `O=c1cc(-c2ccc(O)cc2)oc2c(C3O[C@H](CO)[C@@H](O)[C@H](O)[C@H]3O)c(O)cc(O)c12` (stereo partly specified), the inhibition is 26%.

As for `O=C(O)C1OC(Oc2cc3oc(-c4ccccc4)cc(=O)c3c(O)c2O)C(O)C(O)C1O` (stereo unspecified), the inhibition is 17.2%.

As to `CC(=O)Cc1cc(=O)c2c(C)cc(O)c(C3OC(CO)C(O)C(O)C3O)c2o1` (stereo unspecified), the inhibition is 5.68%.

Turning to `O=c1cc(-c2ccc(O)cc2)oc2c([C@@H]3O[C@H](CO)[C@@H](O)[C@H](O)[C@H]3O)c(O)c([C@@H]3O[C@H](CO)[C@@H](O)[C@H](O)[C@H]3O)c(O)c12`, the inhibition is 7.48%.

As for `CC(O)CNCCOc1ccccc1-c1ccccc1` (stereo unspecified), the inhibition was 8.76%.

Regarding `CCOC(=O)CN1C(=O)NC(C)(c2ccc(OC(F)F)cc2)C1=O` (stereo unspecified), the inhibition was 11.6%.

`CCC1(C)N=c2c(c(=O)n(C)c(=O)n2C)=NO1` (stereo unspecified): the inhibition was 2.8%.

Consider `CC(C)CN1C(=O)NC2(CCCc3ccccc32)C1=O` (stereo unspecified), for which the inhibition is 25%.

With `COc1ccc(/C=C(/NC(=O)c2ccc(C)cc2)C(=O)NCC2CCCO2)cc1` (stereo unspecified), the inhibition was 9.41%.

As for `CCOC(=O)Nc1nc(-c2ccccc2)c(C(=O)c2ccccc2)s1`, the inhibition is 10%.

Take `c1ccc(C2[C@H]3CN(Cc4cccnc4)[C@H](c4ccccc4)C34CC2(c2cccnc2)C4)cc1` (stereo partly specified): the inhibition is 5.83%.

As to `CCOC(=O)CSc1ncnc2c1cnn2-c1ccc(Cl)cc1`, the inhibition is 2.59%.

Take `COC(=O)c1nn(-c2ccccc2)c(Cl)c1/C=N/OCc1c(Cl)cccc1Cl`: the inhibition is 6.28%.

Regarding `COc1cc2c(cc1OC)CN(Cc1ccccc1)CC2`, the inhibition was 4.34%.

`COc1cc2c(cc1OC)CC(=O)N(C)CC2`: the inhibition was -0.375%.

For the molecule `COc1cc(NC(=O)CN2CCCCC2C)c(C)cc1[N+](=O)[O-]` (stereo unspecified), the inhibition was -0.94%.

As for `Nn1c(SCC(=O)NC(=O)NCc2ccco2)nnc1-c1ccc(OC(F)F)cc1`, the inhibition is 19.9%.

`Cc1ccc(Nc2n[nH]c(C)c2[N+](=O)[O-])cc1C`: the inhibition is 4.58%.

For `Cc1ccc(Nc2n[nH]c(C)c2[N+](=O)[O-])cc1`, the inhibition was -4.15%.

Turning to `O=C(NC1CCN(C(=O)Nc2ccc(F)cc2)CC1)c1ccc(F)cc1`, the inhibition is -6.41%.

On to `CC1=C/C(=C(\c2ccc(O)c(C)c2)c2ccccc2S(=O)(=O)O)C=CC1=O`, for which the inhibition is 1.87%.

For the molecule `O=C(O)c1cc(S(=O)(=O)O)ccc1O`, the inhibition is -2.3%.

Take `O=C(NCC(c1cccs1)N1CCOCC1)c1ccc(Cl)cc1` (stereo unspecified): the inhibition is 20.7%.

On to `S=C(Nc1ccc(Nc2ccccc2)cc1)N1CCN(c2ncccn2)CC1`, for which the inhibition is 26.2%.

Regarding `COc1cc2c(cc1OC)C(Cc1ccc(O)cc1)NCC2` (stereo unspecified), the inhibition was 70.4%.

Consider `COc1cc2c(cc1O)C(Cc1ccc(O)cc1)NCC2` (stereo unspecified), for which the inhibition was 14.4%.

`c1ccc(CCc2nn3c(Cn4nnc5ccccc54)nnc3s2)cc1`: the inhibition was -1.97%.

Turning to `O=C1c2ccccc2CCCC12N=NCC2c1cccc2ccccc12` (stereo unspecified), the inhibition was -6.72%.

Regarding `Cc1ncc(CO)c(/C=N/NC(=O)c2ccc(Br)cc2)c1O`, the inhibition was 3.1%.

`Cc1ncc(CO)c(/C=N/NC(=O)c2ccc(O)cc2)c1O`: the inhibition is 4.85%.

Turning to `O=C1C(Cc2ccccc2)Nc2ncnc(N3CCCCC3)c2N1Cc1ccc(Cl)cc1` (stereo unspecified), the inhibition is 23.8%.

Consider `Oc1ccc(C2=NNC(c3ccc(O)cc3)=NN2)cc1`, for which the inhibition was 6.31%.

As for `Oc1ccc(-c2cccc(-c3ccc(O)cc3)n2)cc1`, the inhibition was 24.3%.

As to `C=CSc1sc(Cl)c(N2CCOCC2)c1[N+](=O)[O-]`, the inhibition is 15.5%.

As to `C=CS(=O)(=O)c1sc(Cl)c(N2CCOCC2)c1[N+](=O)[O-]`, the inhibition is 28.6%.

In the case of `Cc1nc(-c2ccc(C(=O)Nc3cccc(Br)c3)cc2)cs1`, the inhibition is 5.4%.

Take `O=C(O)c1cn(CCOc2ccccc2Cl)c2ccccc12`: the inhibition was -2.87%.

`CCNC(=O)NC(=O)CN(C)c1ccccc1`: the inhibition is 1.38%.

Turning to `COc1ccc(N(CC(=O)Nc2cc(C)on2)S(=O)(=O)c2cc(C)ccc2C)cc1`, the inhibition is -9.08%.

As to `Cc1cccc(N=Nc2cnc(N)s2)c1`, the inhibition was 14.7%.

For `COc1cc(C(=O)O)ccc1Cl`, the inhibition is 8.61%.

For `COc1ccc(/C=C/C(=O)N(Cc2ccccc2)c2ccccn2)cc1OC`, the inhibition is -1.52%.

As to `O=C(/C=C/c1c(F)cccc1Cl)Nc1nc2ccccc2[nH]1`, the inhibition was 9%.

In the case of `O=C(CS(=O)(=O)c1ccccc1)c1cc2ccccc2oc1=O`, the inhibition was 32.7%.

Regarding `COc1ccc2cc(C(=O)CS(=O)(=O)c3ccccc3)c(=O)oc2c1`, the inhibition is 3.93%.

Take `Cc1cc(NC(=O)c2nn3cccnc3c2Cl)no1`: the inhibition was 4.99%.

For `Clc1ccc(-c2cnc3ccccc3n2)cc1`, the inhibition was 5.89%.

With `CN1C(=O)[C@@H]2C[C@@]3([C@@]45C[C@H]6C(=O)N(C)[C@@H](Cc7ccccc7)C(=O)N6[C@@H]4Nc4ccccc45)c4ccccc4N[C@H]3N2C(=O)[C@@H]1Cc1ccccc1`, the inhibition was 4.57%.

As for `O=C(O)CCn1cc(/C=C2\SC(=S)NC2=O)c(-c2ccccc2)n1`, the inhibition was 1.75%.

In the case of `O=Cc1cn(CCC(=O)O)nc1-c1cccc(Cl)c1`, the inhibition is 7.59%.

For `COc1ccc(C2(C(=O)Nc3cc(C)on3)CCOCC2)cc1`, the inhibition is 0.88%.

For the molecule `O=C(O)c1cccc(Cn2c(Cl)c(/C=N/NC(=O)c3ccccc3)sc2=O)c1`, the inhibition is 7.08%.

For the molecule `O=C(O)c1cccc(Cn2c(Cl)c(/C=N/Nc3ccccc3)sc2=O)c1`, the inhibition was 29.6%.

As to `CCC(C(=O)NC1CCCCCC1)n1nc(C)c2c(C)n(-c3ccccc3)nc2c1=O` (stereo unspecified), the inhibition is 8.34%.

For `COC(=O)c1ccc(NC(=O)CN(C2CCCCC2)S(C)(=O)=O)cc1`, the inhibition was -3.48%.

For `Cc1cc([N+](=O)[O-])ccc1N`, the inhibition was 6.27%.

For the molecule `Cc1ccc([N+](=O)[O-])cc1N`, the inhibition is -1.11%.

For `Cc1ccc(CN2CCN(C/C=C/c3ccc(F)cc3)CC2CCO)o1` (stereo unspecified), the inhibition was 19.4%.

In the case of `Cc1sc2ncn(CC(=O)NCc3ccco3)c(=O)c2c1-c1ccc(F)cc1`, the inhibition was 14.3%.

Consider `Cc1ccc(C(=O)N2CC(C)SC2=Nc2cccc(S(=O)(=O)N(C)C)c2)cc1` (stereo unspecified), for which the inhibition is 18.9%.

On to `CCN=c1scc(C)n1/N=C/c1ccc(O)c(O)c1O`, for which the inhibition was 9.52%.

`CCN=c1scc(C)n1/N=C/c1ccsc1`: the inhibition was 12.1%.

As for `COc1cc(/C=N/N2CCN(Cc3ccc(Cl)cc3)CC2)cc(Br)c1O`, the inhibition was 10.9%.

On to `COc1cc(/C=N/N2C(=O)CSC2=S)ccc1O`, for which the inhibition is 37.9%.

With `CCN=C1S/C(=C\c2cc(Br)c(O)c(OC)c2)C(=O)N1CC`, the inhibition was 25.1%.

In the case of `COc1cc(/C=N/n2c(C3CCCCC3)n[nH]c2=S)cc(Br)c1O`, the inhibition is 12.8%.

With `COc1ccc(/C=N/N2C(=O)CSC2=S)cc1Br`, the inhibition was 33.2%.

In the case of `COc1cc(/C=N/Nc2cccc(C)c2)cc(Br)c1O`, the inhibition was 13.3%.

For `COc1ccccc1NC(=O)c1sc2nc(N3CCOCC3)c3c(c2c1N)CCCC3`, the inhibition is 15.5%.

On to `S=c1[nH]nc(-c2ccccn2)n1/N=C/c1c(Cl)cccc1Cl`, for which the inhibition is 24.9%.

`COc1ccccc1N1CCN(C(=O)/C=C/c2ccccc2)CC1`: the inhibition is 5.64%.

In the case of `COc1ccc(/C=C(/C#N)C(=O)Nc2ccc(C)cc2C)cc1C(=O)O`, the inhibition is 19.8%.

`COc1cc(NC(=O)C2=C(N3CCOCC3)/C(=C\c3ccc(Br)cc3)CC2)cc(OC)c1OC`: the inhibition is -0.46%.

For the molecule `O=C(Nc1ccccc1)c1cccc(S(=O)(=O)N2CCCCC2)c1`, the inhibition was 1.37%.

For `Cn1c2ccccc2c2n[nH]c(=S)nc21`, the inhibition was 14.8%.

For the molecule `CCOC(=O)c1c(S(=O)(=O)NCc2ccc(OC)cc2)c(C)n(C)c1C`, the inhibition was 8.6%.

Consider `O=C(CSCC(=O)N1CCCCC1)OCC(=O)c1c[nH]c2ccccc12`, for which the inhibition was 7.84%.

`O=C(CSC1=NS(=O)(=O)c2ccccc2N1)NCCc1ccccc1`: the inhibition is 10.2%.

`CCCCCC(=O)N/N=C/c1cc(Br)c(O)c(OC)c1`: the inhibition is 24.7%.

Take `O=C1CSC(=S)N1/N=C/c1cc(Br)ccc1O`: the inhibition is 19.8%.

Consider `COc1cc(/C=N/N2C(C)CCCC2C)cc(Br)c1O` (stereo unspecified), for which the inhibition is 29.5%.

Regarding `O=C1CSC(=S)N1/N=C/c1ccc(Cl)c([N+](=O)[O-])c1`, the inhibition is 29.2%.

Regarding `COc1cc(/C=N/NC(=O)CC2(C)OCCO2)cc(Br)c1O`, the inhibition is 18%.

As for `COc1cc(/C=N/N=C/c2cc(OC)c(O)c(OC)c2)cc(OC)c1O`, the inhibition is 36.7%.
